Data on 40 molecules can be found in PubChem BioAssay (Tox21).

Molecules are shown by their SMILES. Results filed as inconclusive are left out. Where a call stands in place of a potency, no number is given. Values without a mark were called inactive. Active and inactive are the calls of the source. The call rests on the fitted dose curve; in most records, active means well fitted activation curve with a large enough effect in the signal ratio in the repeat runs (not every such curve was filed as active); inconclusive means weak or mixed curves, or effect the other way; inactive means no such curve, though single readings can be large or run the other way; the % refers to the signal ratio.
Potency means the concentration at half of the fitted maximal effect.

A short description of the experiment: qHTS assay for small molecule agonists of the antioxidant response element (ARE) signaling pathway (AID 743202). The following applies: HepG2 ARE-bla reporter, beta-lactamase FRET, 16 h; series mostly up to 73.3 µM. From the text:
U.S. Tox21 Program National Center for Advancing Translational Sciences [NCATS] NIH Chemical Genomics Center [NCGC] U.S. Environmental Protection Agency [EPA] National Institutes of Environmental Health Sciences [NIEHS] National Toxicology Program [NTP] U.S. Food and Drug Administration [FDA] Tox21 Assay Overview: Oxidative stress has been implicated in the pathogenesis of a variety of diseases ranging from cancer to neurodegeneration. The antioxidant response element (ARE) signaling pathway plays an important role in the amelioration of oxidative stress. The CellSensor ARE-bla HepG2 cell line (Invitrogen) can be used for analyzing the Nrf2/antioxidant response signaling pathway. Nrf2 (NF-E2-related factor 2) and Nrf1 are transcription factors that bind to AREs and activate these genes. The CellSensor ARE-bla Hep G2 cell line contains a beta-lactamase reporter gene under control of the Antioxidant Response Element (ARE) stably integrated into HepG2 cells. The activation of the report gene under culture conditions can be detected by fluorescence intensity. This cell line has been used to screen the Tox21 10K compound library to identify agonists that induce oxidative stress.
Tox21 Assay Protocol Summary: The ARE-bla cells were dispensed at 2,000 cells/5 ul/well in 1536-well black wall/clear bottom plates using a Multidrop dispenser. After the assay plates were incubated at a 37 C/5% CO2 incubator for 5 hours, 23 nL of compounds dissolved in DMSO, positive controls or DMSO only was transferred to the assay plate by a pin tool. The plates were incubated at 37 C for 16 hours. After 1 uL of LiveBLAzer B/G FRET substrate was added using a Flying Reagent Dispenser, the plates were incubated at room temperature for 2 hours, and fluorescence intensity was measured by an Envision plate reader.
(In qHTS, concentration-response curves come from the screen itself.)
`COC(=O)c1ccccc1C`: the Potency result is “inactive”. Still for that read-out and setting: the value for `C[C@@H](O)[C@H](N)C(=O)O` was “inactive”; that for `CCCCCc1ccc(Cl)cc1` was “inactive”. On the same count and under the same terms, next, `CCOC(=O)NNc1ccc(N(CC)CC(C)O)nn1` (stereo not given): “inactive”; `C=C(CC)C(=O)c1ccc(OCC(=O)O)c(Cl)c1Cl`: 0.764 µM (active). As for `C=CCCC(=O)/C=C/C1C(C)=CCCC1(C)C` (stereo not given), the Potency result was “inactive”. As for `COCCOc1cc2cc(C(=O)NC3CCN(C(C)C)CC3)n(CC(=O)Nc3ccc(Cl)cn3)c2cn1`, the Potency result is “inactive”.

Take `[Cl][Pt-2]([Cl])([Cl])[Cl]`: the Potency was 48.8 µM (active). `CC(C)(C)C1CCC(=O)CC1`: the Potency entry was “inactive”.

`c1ccc(SSc2ccccc2)cc1`: the Potency result was “inactive”. Take `Oc1cc(Cl)cc(Cl)c1Cl`: the Potency was 62.6 µM (active). `CCCCC(CC)COC(=O)CCCCC(=O)OCc1ccccc1` (stereo not given): the Potency result was “inactive”.

`O=C(O)c1cc(-c2ccc(F)cc2F)ccc1O`: the Potency was 13.3 µM (active). Turning to `O=c1oc2cc(O)ccc2c2oc3cc(O)ccc3c12`, the Potency was 20.8 µM (active).

Turning to `CN(C)Cc1ccccc1O`, the Potency result is “inactive”. With `FC(F)(F)c1cccc(Cl)c1`, the Potency result is “inactive”. Regarding `O=C(O)CN(CCN(CC(=O)O)CC(=O)O)CC(=O)O`, the activation was -0.355% [at 3.74 µM].

Take `Clc1sc(Cl)c(Cl)c1Cl`: the Potency result is “inactive”. As for `CC(C)(C)CC(C)(C)c1ccc(Nc2ccc(C(C)(C)CC(C)(C)C)cc2)cc1`, the activation is -4.99% [at 8.36 µM].

As for `Cc1nc(-c2ccc(Cl)cc2)oc1COC(C)(C)C(=O)O`, the Potency entry was “inactive”. Still for that read-out and setting: next, `Cc1c(C)c([N+](=O)[O-])c(C(C)(C)C)c([N+](=O)[O-])c1C`: “inactive”; `CC(C)NC[C@@H](O)COc1ccc(CC(N)=O)cc1`: “inactive”. Consider `Cc1ccc(-c2ccccc2)cc1`, for which the Potency result is “inactive”. Still for that read-out and setting: next, `CCOC(=O)Cn1cccc1-c1nc(-c2ccc(OC)cc2)c(-c2ccc(OC)cc2)s1`: 7.5 µM (active); `Cc1cc(C(C)(C)C)c(O)c(C)c1Cn1c(=O)n(Cc2c(C)cc(C(C)(C)C)c(O)c2C)c(=O)n(Cc2c(C)cc(C(C)(C)C)c(O)c2C)c1=O`: “inactive”; `O=[N+]([O-])c1ccc(F)c(Cl)c1`: “inactive”. Turning to `CC(C)OC(=O)C(O)(CC(=O)O)CC(=O)O`, the Potency entry was “inactive”. Same read-out and setting: next, `Sc1nc2ccccc2s1`: “inactive”; `C/C=C/C=C/COC(=O)C(C)C`: 61.1 µM (active). On to `Clc1ccnc(Cl)n1`, for which the Potency result is “inactive”. For `Cc1c(N)cccc1C(F)(F)F`, the Potency entry was “inactive”.

Regarding `CCN1C(=O)c2ccccc2C1Nc1ccc(OCCN2CCCCC2)cc1` (stereo not given), the Potency result is “inactive”. Turning to `CCCCCCC1CCCC(=O)O1` (stereo not given), the Potency entry was “inactive”.

Regarding `O=C(O)c1cc(=O)c2ccccc2o1`, the Potency entry is “inactive”. For the molecule `OC/C=C/CO`, the Potency is 21.6 µM (active).

Regarding `COC(=O)c1ccccc1OC`, the Potency entry was “inactive”. As for `Nc1nc2c(ncn2COCCO)c(=O)[nH]1`, the Potency entry was “inactive”.

For `O=C(O)c1ccc2cc(C(=O)O)ccc2c1`, the Potency entry was “inactive”. Take `c1cnccn1`: the Potency entry is “inactive”. As to `CCN(CC)c1ccc2c(-c3ccc(S(=O)(=O)O)cc3S(=O)(=O)[O-])c3ccc(=[N+](CC)CC)cc-3oc2c1`, the Potency entry is “inactive”.
